Reference: PubChem BioAssay
Entries with a potency or affinity are not part of this list. Records with an inconclusive call do not appear. Calls of active or inactive are those of the source. No rule for the calls is given here.

Assay: non-specific cell cytotoxicity, dose response, cytotoxicity control for PAX8 inhibitor project, plate reader, dry powder samples (AID 743021)
Details: cell line, non-specific cytotoxicity counter-screen; series mostly up to 35 µM

Structure (SMILES)	outcome
C[C@H]1CCCCO[C@H](CN(C)Cc2ccc(Cl)c(Cl)c2)[C@@H](C)CN([C@@H](C)CO)C(=O)c2cc(NC(=O)Nc3ccc(F)cc3)ccc2O1	inactive
C[C@@H]1CN([C@@H](C)CO)C(=O)c2c(c3ccccc3n2C)-c2ccccc2CO[C@H]1CN(C)C(=O)Nc1ccc2c(c1)OCO2	inactive
C[C@@H]1CCCCO[C@H](CN(C)Cc2ccc(C(F)(F)F)cc2)[C@H](C)CN([C@@H](C)CO)C(=O)c2cc(NC(=O)Nc3ccc(F)cc3)ccc2O1	inactive
C[C@H](CO)N1C[C@H](C)[C@H](CN(C)S(=O)(=O)c2cccs2)OCCCC[C@H](C)Oc2ccc(NC(=O)NC3CCCCC3)cc2C1=O	inactive
C[C@H]1CCCCO[C@@H](CN(C)S(=O)(=O)c2cccs2)[C@@H](C)CN([C@@H](C)CO)C(=O)c2cc(NC(=O)NC3CCCCC3)ccc2O1	inactive
C[C@@H]1CN([C@H](C)CO)C(=O)c2cc(NS(=O)(=O)c3ccc(F)cc3)ccc2O[C@@H]1CN(C)Cc1ccc(C(F)(F)F)cc1	inactive
C[C@@H]1CCCCO[C@H](CN(C)C(=O)Cc2ccccc2)[C@H](C)CN([C@@H](C)CO)C(=O)c2cc(NC(=O)Nc3ccc(C(F)(F)F)cc3)ccc2O1	inactive
C[C@H](CO)N1C[C@H](C)[C@@H](CN(C)C(=O)NC2CCCCC2)Oc2cc(C#Cc3ccc(F)cc3)ccc2S1(=O)=O	inactive
C[C@@H]1CCCCO[C@H](CN(C)C)[C@H](C)CN([C@H](C)CO)C(=O)c2cc(NC(=O)Nc3cccc4ccccc34)ccc2O1	inactive
